From PubChem BioAssay (EPA / NIEHS)
Inconclusive results are not listed. The source made the active and inactive calls. How the source made its calls, unless noted: active means hit-call score of the fitted dose curve at least 0.9, where 1 is the maximum; inactive means score below 0.9.

What was measured:
[1] = TOX21_p53_BLA_p2_viability: Viability Assessment in the Tox21 HCT-116 p53 Agonism Beta-lactamase Assay, Phase 2 (AID 2283591; active means hit-call score of the fitted dose curve at least 0.9, where 1 is the maximum;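 further: actives lower the ATP signal meaning cytotoxicity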)
Summary of the method: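 HCT116 p53-bla cells, 4000/well, dosed after 5 h plating (217-fold dilution of DMSO stocks) and incubated 16 h at 37C. Viability taken as cellular ATP by CellTiter-Glo luminescence after 30 min RT; signal loss marks cytotoxicity.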

[2] = TOX21_p53_BLA_p3_viability: Viability Assessment in the Tox21 HCT-116 p53 Agonism Beta-lactamase Assay, Phase 3 (AID 2283593; active means hit-call score of the fitted dose curve at least 0.9, where 1 is the maximum;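 further: cells exposed to compound for 16 h before reading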)
Summary of the method: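 HCT116 cells, 4000/well, dosed 5 h after plating by pin transfer (217-fold dilution from DMSO stock) and incubated 16 h at 37C, 5% CO2. Viability read as ATP luminescence with CellTiter-Glo after 30 min at room temperature.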

[3] = TOX21_p53_BLA_p4_viability: Viability Assessment in the Tox21 HCT-116 p53 Agonism Beta-lactamase Assay, Phase 4 (AID 2283597; active means hit-call score of the fitted dose curve at least 0.9, where 1 is the maximum;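 further: hits lower the luminescence signal meaning cytotoxicity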)
Summary of the method: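 ATP content by CellTiter-Glo luminescence, 30 min RT, read after the beta-lactamase ratio step. Cells: HCT116, 4000/well, compound added after 5 h, exposure 16 h at 37C. Signal loss = reduced viability.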

[4] = target: Cellular tumor antigen p53 (Homo sapiens) (UniProt P04637); assay: TOX21_p53_BLA_p5_ratio: Tox21 HCT-116 p53 Agonism Beta-lactamase Assay, Ratio, Phase 5 (AID 2283599; active means hit-call score of the fitted dose curve at least 0.9, where 1 is the maximum)
Summary of the method: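 HCT-116 p53-bla cells (4000/well) plated 5 h, dosed with compound (217-fold DMSO dilution) for 16 h at 37 C; CCF4-AM substrate 2 h at room temperature. Activity is the 460/530 nm emission ratio (405 nm excitation), fitted in gain-of-signal direction versus DMSO.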

[5] = CCTE_Shafer_MEA_dev_firing_rate_mean: CCTE's Neural Network Formation Assay for Mean Firing Rate, Shafer Lab (AID 2284031)
Summary of the method: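 Read-out: spike count/recording length, averaged over active electrodes, then AUC across days 5, 7, 9, 12. Rat cortical cultures on MEA; continuous 12-day exposure, media and treatment renewed DIV 5, 9; DMSO baseline.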

[6] = CCTE_Shafer_MEA_dev_per_burst_spike_percent: CCTE's Neural Network Formation Assay for Percent of Spikes in a Burst, Shafer Lab (AID 2284032)
Summary of the method: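 Value is trapezoidal AUC over recordings on days 5, 7, 9 and 12 of the well-mean fraction of spikes falling in single-electrode bursts; rat cortical cultures exposed continuously from plating, treatment renewed DIV 5 and 9, fitted downward against DMSO.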

[7] = CCTE_Shafer_MEA_dev_active_electrodes_number: CCTE's Neural Network Formation Assay for Number of Active Electrodes, Shafer Lab (AID 2284040; active means hit-call score of the fitted dose curve at least 0.9, where 1 is the maximum)
Summary of the method: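 Developing rat cortical networks on MEAs, exposed DIV 0–12. Value is the AUC of active-electrode counts (≥5 spikes/min) from days 5, 7, 9, 12, relative to DMSO.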

[8] = CCTE_Shafer_MEA_dev_burst_rate: CCTE's Neural Network Formation Assay for Burst Rate, Shafer Lab (AID 2284042)
Summary of the method: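 Rat primary cortical cultures on PEI/laminin MEA; compound from plating, re-dosed at DIV 5, 9 media change. Single-electrode bursts/recording length, well mean of active electrodes; AUC over DIV 5–12 recordings; loss-of-signal vs DMSO.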

[9] = CCTE_Shafer_MEA_dev_bursting_electrodes_number: CCTE's Neural Network Formation Assay for Number of Bursting Electrodes, Shafer Lab (AID 2284043; active means hit-call score of the fitted dose curve at least 0.9, where 1 is the maximum)
Summary of the method: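 Rat cortical primary neurons, 48-well MEA, 16 electrodes/well; dosing DIV 0–12, re-dosed with full media change DIV 5, 9. Recordings DIV 5/7/9/12, AxIS adaptive spike detector; bursting electrode = ≥1 burst/2 min. AUC across days; loss of signal vs DMSO.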

[10] = CCTE_Shafer_MEA_dev_per_burst_interspike_interval: CCTE's Neural Network Formation Assay for Burst Interspike Interval, Shafer Lab (AID 2284044)
Summary of the method: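 Readout is the average time between spikes inside single-electrode bursts, taken as a well mean across bursting electrodes. Cortical neurons from rat developed networks on MEA plates under continuous 12-day exposure; recordings on days 5, 7, 9 and 12 were integrated by trapezoidal AUC.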

[11] = CCTE_Shafer_MEA_dev_burst_duration_mean: CCTE's Neural Network Formation Assay for Mean Burst Duration, Shafer Lab (AID 2284045)
Summary of the method: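 Rat cortical cultures, 1.5 x 10^5 cells/well with laminin drop; continuous dosing days 0–12, media plus treatment refreshed DIV 5, 9. AxIS adaptive spike detection; mean single-electrode burst duration, AUC over four recordings, negative direction vs DMSO.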

[12] = CCTE_Shafer_MEA_dev_interburst_interval_mean: CCTE's Neural Network Formation Assay for Mean Interburst Interval, Shafer Lab (AID 2284046);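 further: well-mean interburst interval of bursting electrodes as AUC over four recording days; curve fitted for decrease in interburst interval relative to DMSO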
Summary of the method: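 Rat cortical neurons, 1.5 x 10^5 cells/well, 48-well MEA; compound from day 0 through DIV 12, media and treatment renewed DIV 5/9. Recordings DIV 5, 7, 9, 12; well-mean interburst interval → trapezoidal AUC, loss direction vs DMSO.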

[13] = CCTE_Shafer_MEA_dev_inter_network_spike_interval_mean: CCTE's Neural Network Formation Assay for Mean Inter-network Spike Interval, Shafer Lab (AID 2284047)
Summary of the method: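 Primary rat cortical neurons on PEI-coated 48-well MEAs (16 electrodes/well) were exposed from plating day 0 to DIV 12, with dosing renewed at DIV 5 and 9. Recordings at DIV 5, 7, 9, 12 were collapsed by trapezoidal AUC, loss-of-signal fit vs DMSO.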

[14] = CCTE_Shafer_MEA_dev_network_spike_number: CCTE's Neural Network Formation Assay for Number of Network Spikes, Shafer Lab (AID 2284048)
Summary of the method: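 Rat cortical primary cultures on 48-well MEA (16 electrodes/well); continuous exposure DIV 0–12, full medium and treatment exchange DIV 5, 9. Readout: network spike count, AxIS adaptive detection, recordings DIV 5/7/9/12 collapsed to AUC; loss-of-signal fit, DMSO baseline.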

[15] = CCTE_Shafer_MEA_dev_network_spike_peak: CCTE's Neural Network Formation Assay for Mean Number of Electrodes in Network Spike, Shafer Lab (AID 2284049)
Summary of the method: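 Network-spike peak electrode count from recordings on days 5, 7, 9 and 12 was combined as trapezoidal area under the curve. Rat cortical cultures were treated continuously from plating, with compound renewed at each feed (DIV 5, 9); fits versus DMSO.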

[16] = CCTE_Shafer_MEA_dev_spike_duration_mean: CCTE's Neural Network Formation Assay for Mean Spike Duration, Shafer Lab (AID 2284051);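 further: mean network spike duration pooled as area under curve over DIV 5 to 12 recordings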
Summary of the method: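 Rat cortical primary cultures, 48-well MEA (16 electrodes/well); compound from plating, renewed DIV 5, 9. Network spike duration (AxIS adaptive detector) recorded DIV 5/7/9/12, combined as trapezoidal AUC; loss direction vs DMSO.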

Measured: outcome

Sequence of Cellular tumor antigen p53 (Homo sapiens) (P04637 whole entry, looked up): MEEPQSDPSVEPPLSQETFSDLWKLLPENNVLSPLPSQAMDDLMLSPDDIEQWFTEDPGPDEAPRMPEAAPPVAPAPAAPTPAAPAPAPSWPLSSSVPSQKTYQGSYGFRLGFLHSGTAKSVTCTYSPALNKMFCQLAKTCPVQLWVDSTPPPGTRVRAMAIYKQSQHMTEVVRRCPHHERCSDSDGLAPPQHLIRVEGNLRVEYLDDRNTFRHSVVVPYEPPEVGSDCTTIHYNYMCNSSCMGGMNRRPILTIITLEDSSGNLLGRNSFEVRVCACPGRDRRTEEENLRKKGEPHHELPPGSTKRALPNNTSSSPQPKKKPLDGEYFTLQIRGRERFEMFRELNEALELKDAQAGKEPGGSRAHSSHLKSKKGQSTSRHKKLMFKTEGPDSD

CN[C@]1(c2ccccc2Cl)CCCCC1=O
inactive: [1] | [2] | [3] | [4] | [5] | [6] | [7] | [8] | [9] | [10] | [11] | [12] | [13] | [14] | [15] | [16]
